Results from PubChem BioAssay AID2016 (NMMLSC, 2009).
Hit rate of the full screen: of about 330,000 compounds, about 1,700 (0.52%) were called active. The sample holds actives, similar compounds and a random draw of the others, so the mix is not that of the screen. Unmarked numbers belong to inactive results.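 The calls were made as follows: active = GFP response versus DMSO above a set limit, roughly screen mean plus 3 SD (cut at about 180% in these data); inconclusive = fewer than 70 cells counted for a yeast strain; inactive = the rest.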

Assay: TOR pathway GLN3 branch reporter MEP2-GFP changes – S. cerevisiae, multiplex flow cytometry, MLPCN library, primary screen (AID 2016);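 also: median GFP fluorescence of the barcode-gated MEP2-GFP cells per well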
Details: S. cerevisiae MEP2-GFP strain, 3 h, at 10 µM, active compounds read high, 100% = DMSO control level

Row | Compound | GFP response vs DMSO
1 | O=C(CSc1nnnn1-c1ccc(O)cc1)c1ccc(F)cc1 | 106%
2 | CC(CN1CCOCC1)OC(=O)c1ccc(C(C)(C)C)cc1 (centres undefined) | 110%
3 | CC(=O)Nc1ccc(Nc2cc(C)nc(Nc3ccc(NC(C)=O)cc3)n2)cc1 | 92%
4 | Oc1ccccc1C1=NN(c2ccccc2)C(c2ccccc2)C1 (centres undefined) | 107%
5 | O=C(NCc1ccco1)/C(=C/c1ccco1)NC(=O)c1ccccc1 | 206% [may fluoresce violet] (active)
6 | CC(Oc1cc2oc(=O)c3c(c2cc1Cl)CCCC3)C(=O)NCc1ccncc1 (centres undefined) | 185% [may fluoresce violet] (active)
7 | O=C(CC12CC3CC(CC(C3)C1)C2)Nc1ccc2c(c1)COC2=O | 99.2%
8 | COc1c(C)c2c(c(O)c1C/C=C(\C)CCC(=O)O)C(=O)OC2 | 297% [may fluoresce violet] (active)
9 | O=C(Nc1ccc(N2CCOCC2)c(Cl)c1)c1ccc(S(=O)(=O)N2CCOCC2)cc1 | 95.7%
10 | CCOc1ccc(CN(Cc2ccco2)C(c2cccs2)c2nnnn2C(C)(C)C)cc1 (centres undefined) | 98.9%
11 | Cc1ccc(C(=O)N2CC(=O)Nc3ccccc32)o1 | 101%
12 | CC(=O)NCC(=O)N1CCC(n2nccc2NC(=O)CCCc2ccccc2)CC1 | 95.6%
13 | Cc1cccc2sc(N(CCCN(C)C)C(=O)CCS(=O)(=O)c3ccccc3)nc12 | 93.5%
14 | NC(=O)COC(=O)c1ccc2c(c1)C(=O)N(Cc1ccco1)C2=O | 103%
15 | Cc1cc(C)cc(N(CC(=O)NC2CCCC2)C(=O)CCC(=O)Nc2nccs2)c1 | 107%
16 | COc1ccc(CCNC(=O)CS(=O)(=O)Cc2nc(-c3ccc(C)cc3)oc2C)cc1OC | 186% (active)
17 | Cc1cc(=O)oc2cc(NC(=O)C(C)Oc3ccccc3)ccc12 (centres undefined) | 99.1%
18 | O=C(c1ccco1)N(Cc1nc2ccccc2c(=O)[nH]1)C1CCCC1 | 271% [may fluoresce violet] (active)
19 | CCOc1ccc(C(C(=O)NC2CCCC2)N(C(=O)c2snc(C(N)=O)c2N)C2CCCC2)cc1 (centres undefined) | 113%
20 | Cc1ccc(N2C(=O)C3N=NN(CC(=O)N4N=C(c5cccc6ccccc56)CC4c4ccccc4)C3C2=O)cc1 (centres undefined) | 102%
21 | Cc1ccc(S(=O)(=O)N(Cc2cc3ccccc3[nH]c2=O)CC2CCCO2)cc1 (centres undefined) | 195% [may fluoresce violet] (active)
22 | O=C(NCCc1ccccc1)C(=O)NCC1OCCN1S(=O)(=O)c1cccs1 (centres undefined) | 108%

Row | Compound | GFP response vs DMSO
23 | C/C(Cl)=C\Cn1c(Nc2cccc(C)c2)nc2c1c(=O)n(C)c(=O)n2C | 91.5%
24 | O=C(CC1SC(N2CCOCC2)=NC1=O)Nc1ccccc1F (centres undefined) | 91.9%
25 | CCC(C)(C)NC(=O)C(c1ccc(O)cc1)N(C(=O)Cn1nnc2ccccc21)c1ccc(NC(C)=O)cc1 (centres undefined) | 93.5%
26 | CCC(=O)c1cc(F)ccc1OCC(=O)Nc1ccc2c(c1)OCCO2 | 104%
27 | C/C(=N/NS(=O)(=O)c1ccccc1)c1ccc(NC(=O)C(F)(F)F)cc1 | 219% (active)
28 | CCCCCCCCCCCCCCCC(=O)OC/C=C(C)/C=C/C=C(C)/C=C/C1=C(C)CCCC1(C)C | 107%
29 | COc1ccccc1NC(=O)C[n+]1ccccc1 | 108%
30 | CC(C)(C)c1ccccc1NC(=O)CN1C(=O)NC2(CCCC2)C1=O | 105%
31 | Cc1ccc2nnn(Cc3cccc(C(C)(C)C)c3O)c2c1 | 92.5%
32 | CCc1ccccc1NC(=O)CSc1nnc(CCNC(=O)OC(C)(C)C)o1 | 114%
33 | CCN(CC)c1ccc([N+](=O)[O-])cc1C(=O)O | 109%
34 | CCCCCCNCCn1cnc2c(N)ncnc21 | 97.1%
35 | COc1cc(C(=O)Nn2c(O)c(C3=c4ccccc4=NC3=O)sc2=S)ccc1O | 96.1%
36 | COc1cccc(-c2nc(CS(=O)(=O)CC(=O)NCCc3ccc(OC)c(OC)c3)c(C)o2)c1 | 98.7%
37 | COc1ccc(S(=O)(=O)NC(C)C(=O)NCc2ccncc2)cc1Cl (centres undefined) | 102%
38 | O=C(NC1Cc2ccccc2C1)c1cc(COc2cccc(C(F)(F)F)c2)on1 | 104%
39 | Cc1c(C#N)c(NC(=O)c2ccccc2)n(Cc2ccccc2)c1C | 93.8%
40 | COc1ccc(OCc2ccc(-c3nc4ccccc4c(=O)n3N)o2)cc1 | 249% [may fluoresce violet] (active)
41 | CN(C)C(=O)c1cccn(Cc2cccc(C(F)(F)F)c2)c1=O | 97.2%
42 | Cc1cc(C)c2nc(N(CCN(C)C)C(=O)/C=C/c3cccs3)sc2c1 | 110%
43 | COc1ccc(Cl)cc1NC(=O)COC(=O)C(CC(C)C)N1C(=O)C2CC=CCC2C1=O (centres undefined) | 90.8%
44 | COc1ccc(-c2nc3ccccc3c(=O)n2CCc2ccc(O)cc2)cc1 | 103%
